Tb PYK inh – inhibitors of Trypanosoma brucei pyruvate kinase. Q57TT1. TbPYK enzyme, Kinase-Glo Plus ATP luminescence, 45 min. Potency, µM (titrated, usually from 76.8 µM), most hits filed as inhibitors. 0.12% of 410,000 active; further: nearly all actives have a fitted effect of over 50% in size
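Enzyme and substrate buffer are dispensed first and compound is pin-transferred. ADP at 130 uM final then starts the reaction, which runs 45 min at room temperature. Detection reagent is added for 10 min before luminescence is imaged.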
Sm TGR inh – inhibitors of Schistosoma mansoni thioredoxin glutathione reductase. Q962Y6. 3% of 360,000 active. Potency, µM (doses to about 114 µM), usual class: inhibitors. purified TGR, DTNB reduction, TNB absorbance 405 nm; further: nearly all actives have a fitted effect of over 60% in size
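Kinetic colorimetric format: TGR-catalysed, NADPH-driven DTNB reduction monitored via TNB absorbance. Enzyme dispensed at 20 nM; compound exposure 15 min at room temperature before reaction start.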
LmPK inh – LmPK (Leishmania mexicana) enzyme inhibition | Q27686 | purified LmPK, Kinase-Glo ATP luminescence, 1 h | Potency, µM (highest dose often 57.5 µM), hits mostly inhibitors | 0.37% of 290,000 active | AID 1721
Target sequence (Q27686 whole entry, looked up): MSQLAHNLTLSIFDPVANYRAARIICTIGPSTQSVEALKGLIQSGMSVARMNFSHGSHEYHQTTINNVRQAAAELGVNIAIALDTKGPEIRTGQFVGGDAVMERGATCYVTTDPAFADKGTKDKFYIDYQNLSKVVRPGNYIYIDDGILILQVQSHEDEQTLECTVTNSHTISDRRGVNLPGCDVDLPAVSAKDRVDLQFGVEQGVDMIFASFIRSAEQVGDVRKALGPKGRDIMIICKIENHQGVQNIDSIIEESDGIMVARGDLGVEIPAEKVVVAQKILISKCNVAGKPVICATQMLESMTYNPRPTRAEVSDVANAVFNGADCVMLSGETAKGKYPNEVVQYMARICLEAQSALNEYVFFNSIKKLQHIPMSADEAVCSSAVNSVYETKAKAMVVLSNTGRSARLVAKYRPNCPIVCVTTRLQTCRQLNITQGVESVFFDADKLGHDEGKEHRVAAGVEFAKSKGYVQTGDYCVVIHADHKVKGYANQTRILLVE
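Pyruvate kinase activity monitored as ATP production (luciferase luminescence). Conditions: 0.1 nM enzyme, 0.5 mM PEP, 0.1 mM ADP, 1 h, RT; normalized against uninhibited and no-enzyme wells.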
RE007 growth inh – less growth of the S. pombe RE007 Vpr strain; 0.21% of 360,000 active; Potency, µM (highest dose often 92.2 µM), usual class: inhibitors; S. pombe RE007 Vpr strain, BacTiter-Glo ATP luminescence, 24 h; active means well fitted falling curve with a large enough effect; inconclusive means small, poorly fitted or top-dose-only effect; inactive means no such curve, though single readings can be large or run the other way; further: nearly all actives have a fitted effect of over 50% in size
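Fission yeast RE007 carrying one integrated HIV-1 vpr copy, seeded at OD 0.01 in PMG+AL medium with 23 nL pinned compound. Grown 24 h at 30 degrees; viability read by BacTiter-Glo luminescence after 5 min.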
Of the large screens only hits and unclear results are named; the others gave an inactive call. A selection: hits, their analogues and other compounds. The true share with any hit is near 3%. Unless noted, the call rests on the fitted dose curve; in most records, active means well fitted curve in the direction sought with a large enough effect; inconclusive means small, poorly fitted or top-dose-only effect, or another doubt; inactive means no such curve, though single readings can be large; an effect the other way counts as inactive or inconclusive.

O=C(Nc1cccc(C(F)(F)F)c1)c1cccnn1	Sm TGR inh 89µM
CCN(Cc1ccccc1)C(=O)Cn1c(=O)n(Cc2ccccc2)c(=O)c2c1c1cc(OC)ccc1n2C	none (no result: LmPK inh, RE007 growth inh)
Cc1ccccc1OCc1nnc(SCC(=O)NCc2ccco2)n1C	none
O=C(C1=C(O)C(=O)N(CCCN2CCOCC2)C1c1ccc(Cl)cc1)c1cc2ccccc2o1 (stereo not drawn)	Sm TGR inh inconclusive
O=C(NCc1ccco1)C1CCN(c2nc3ccccc3n2Cc2ccccc2F)CC1	Sm TGR inh 45µM
CN1CCN(CC(=O)c2cc(C(C)(C)C)c(O)c(C(C)(C)C)c2)CC1	none
COc1ccc(NC(=O)N(C)C[C@@H]2OCc3cn(nn3)CCCC(=O)N([C@@H](C)CO)C[C@H]2C)cc1	none (no result: Sm TGR inh, LmPK inh)
CCOc1cc(C(=O)NCc2ccccc2)ccc1OCC(=O)N1CCOCC1	none
O=C1CC(c2ccco2)CC2=C1C1c3ccccc3C(=O)N1c1ccccc1N2 (stereo not drawn)	Sm TGR inh 35µM
CC1=C(C(=O)Nc2ccccc2)C(c2ccccc2)n2nc(-c3ccco3)nc2N1 (stereo not drawn)	none (no result: LmPK inh, RE007 growth inh)
Oc1c(Br)cc(Cl)cc1C=Nc1ccccc1Br	Sm TGR inh 22µM
Cc1cc2n(n1)CCCN2C(=O)Nc1ccc(F)c(Cl)c1	none (no result: LmPK inh, RE007 growth inh)
COc1cccc2cc(C(=O)C3=C(O)C(=O)N(CCN(C)C)C3c3ccc(F)cc3)oc12 (stereo not drawn)	none
COc1cc(C(C2C(=O)CC(C)(C)CC2=O)C2C(=O)CC(C)(C)CC2=O)cc(OC)c1OC	Tb PYK inh inconclusive, Sm TGR inh 25µM
Cc1ccc2occ(/C=N/NC(=O)[C@@H](N)Cc3ccccc3)c(=O)c2c1	none
C=CCc1ccc(OCCCCNC2CCCC2)c(OC)c1	none
CC(=O)Nc1ccc(OC(=O)c2ccccc2O)cc1	none (no result: Sm TGR inh, LmPK inh, RE007 growth inh)
CC(=O)OCC1=C(C(=O)O)N2C(=O)C(NC(=O)CCn3nc(C)c(Cl)c3C)C2SC1 (stereo not drawn)	Sm TGR inh 28µM
Cc1cc(C)c2c(c1)NC(C(=O)O)C1CC=CC21 (stereo not drawn)	Tb PYK inh inconclusive, Sm TGR inh 0.63µM
N#Cc1ccc(Cl)cc1NC(=O)CN1C(=O)C(=O)N(CCC2=CCCCC2)C1=O	none (no result: Sm TGR inh, LmPK inh)
O=C(CSc1nnc(Cc2ccccc2)n1Cc1ccco1)NC1CCCC1	Sm TGR inh inconclusive
CC1=C/C(=C\c2ccc(Br)o2)C(=O)O1	none
COc1ccc2c(c1)Cc1sc(NC(C)=O)nc1-2	Tb PYK inh inconclusive, Sm TGR inh 56µM
O=C(O)c1cccc(Cn2c(Cl)c(/C=N/NC(=O)c3ccccc3)sc2=O)c1	Sm TGR inh 56µM
CC(C)OC(=O)CSc1nnc(Cc2ccccc2)n1Cc1ccco1	Sm TGR inh 22µM
Cc1ccc2c(c1C)NC(C(=O)O)C1CC=CC21 (stereo not drawn)	Tb PYK inh inconclusive, Sm TGR inh 2.5µM
O=C1ON=C(c2ccccc2)/C1=C/c1ccc(OS(=O)(=O)c2ccccc2)cc1	Sm TGR inh 8.9µM
CC(C)CCN(Cc1ccco1)C(=O)c1cc2c(Cl)nc3ccccc3c2s1	none (no result: LmPK inh, RE007 growth inh)
O=C(Oc1ccccc1)N1CCC[C@@]2(CCN(c3ccccc3)C2)C1	none (no result: Sm TGR inh, LmPK inh, RE007 growth inh)
Cc1ccc(C(O)C(=O)c2ccco2)cc1 (stereo not drawn)	none (no result: LmPK inh)
COc1ccc(NC(=S)NC(NC(=O)c2ccccc2Cl)C(Cl)(Cl)Cl)c([N+](=O)[O-])c1 (stereo not drawn)	none
CCc1[nH]c(=S)c(C#N)c2c1CCCC2	Tb PYK inh 16µM
COc1ccccc1OCC#CCN1CCOCC1	Sm TGR inh 11µM
O=c1c(-c2ccco2)[n+]([O-])c2ccccc2n1OCc1ccccn1	Sm TGR inh 18µM
Cc1nnc(SCC2=C(C(=O)O)N3C(=O)C(NC(=O)Cn4nc(C(F)F)cc4C)C3SC2)s1 (stereo not drawn)	Sm TGR inh 40µM
CCc1cc(-c2n[nH]c(=S)n2C(C)c2ccccc2)cs1 (stereo not drawn)	LmPK inh 14µM
O=C1/C(=C\c2ccco2)CCC/C1=C\c1ccco1	Sm TGR inh 1.4µM
COc1ccccc1OCc1nnc(SCC(=O)NCc2ccco2)n1Cc1ccco1	Sm TGR inh 16µM
Cc1ccc(-n2c3c(c(=O)[nH]c2=O)C(NC(=O)c2ccccc2C)(C(F)(F)F)C(=O)N3)cc1 (stereo not drawn)	none (no result: LmPK inh, RE007 growth inh)
Cc1nc2ccc(Cl)cc2[nH]1	none (no result: Sm TGR inh, LmPK inh)
O=C(O)CN1CCN(Cc2ccc(F)cc2Cl)C1=O	Sm TGR inh 8.9µM
CC(CNC(=O)c1cccnc1)NC(=O)c1cccnc1 (stereo not drawn)	none (no result: Sm TGR inh, LmPK inh, RE007 growth inh)
COCCNC(=O)CSc1nc2cc3c(cc2c(=O)n1Cc1ccc(C(=O)NCCc2ccc(OC)c(OC)c2)cc1)OCO3	none (no result: LmPK inh, RE007 growth inh)
CC(C(O)c1ccccc1)N(C)CCOC(c1ccccc1)c1ccccc1 (stereo not drawn)	none (no result: Sm TGR inh, LmPK inh, RE007 growth inh)
Cc1nc2ccc(C(C(F)(F)F)(C(F)(F)F)C(F)(F)F)cc2[nH]1	RE007 growth inh 28µM
C=CCc1ccc(OC(=O)NC2CCCCC2)c(OC)c1	Sm TGR inh 22µM
O=C1N=C(N2CCN(c3ccccc3)CC2)S/C1=C\c1ccco1	Sm TGR inh 22µM
COC(=O)c1c(N)sc(C(=O)N2CCOCC2)c1C	none
C1CCC2(CC1)C1=C(CCCC1)Nc1nnnn12	Sm TGR inh 45µM (no result: Tb PYK inh)
O=C(Nc1ccc(OCc2cc(=O)n3c4c(sc3n2)CCCC4)cc1)c1ccc(F)cc1	none (no result: LmPK inh, RE007 growth inh)
COc1ccc(CCN=C(N)NS(=O)(=O)c2cc(F)ccc2OC)cc1	none
CCN(Cc1ccncc1)C(=O)c1cccc(S(=O)(=O)N2CCCCC2)c1	none (no result: Sm TGR inh, LmPK inh)
Cc1cc2oc(C(=O)Nc3c(C)n(C)n(-c4ccccc4)c3=O)cc(=O)c2cc1C	none (no result: LmPK inh, RE007 growth inh)

Screening data deposited in PubChem BioAssay by National Center for Advancing Translational Sciences (NCATS).
